Columns and labels:
[1] = target: Fibroblast growth factor receptor 4 (Homo sapiens) (UniProt P22455); settings: at 1 µM;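 note: reported figure is the averaged percent inhibition of FGFR4, from the GSK PKIS kinase screening panel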
[2] = target: Tyrosine-protein kinase Fgr (Homo sapiens) (UniProt P09769); settings: at 0.1 µM
[3] = target: Tyrosine-protein kinase Fgr (Homo sapiens) (UniProt P09769); settings: at 1 µM
[4] = target: Vascular endothelial growth factor receptor 1 (Homo sapiens) (UniProt P17948); settings: at 0.1 µM
[5] = target: Vascular endothelial growth factor receptor 1 (Homo sapiens) (UniProt P17948); settings: at 1 µM
[6] = target: Receptor-type tyrosine-protein kinase FLT3 (Homo sapiens) (UniProt P36888); settings: at 0.1 µM
[7] = target: Receptor-type tyrosine-protein kinase FLT3 (Homo sapiens) (UniProt P36888); settings: at 1 µM
[8] = tested on: T1, Receptor-type tyrosine-protein kinase FLT3 (Homo sapiens), P36888 [D835Y]; settings: at 0.1 µM
T1 sequence (whole entry): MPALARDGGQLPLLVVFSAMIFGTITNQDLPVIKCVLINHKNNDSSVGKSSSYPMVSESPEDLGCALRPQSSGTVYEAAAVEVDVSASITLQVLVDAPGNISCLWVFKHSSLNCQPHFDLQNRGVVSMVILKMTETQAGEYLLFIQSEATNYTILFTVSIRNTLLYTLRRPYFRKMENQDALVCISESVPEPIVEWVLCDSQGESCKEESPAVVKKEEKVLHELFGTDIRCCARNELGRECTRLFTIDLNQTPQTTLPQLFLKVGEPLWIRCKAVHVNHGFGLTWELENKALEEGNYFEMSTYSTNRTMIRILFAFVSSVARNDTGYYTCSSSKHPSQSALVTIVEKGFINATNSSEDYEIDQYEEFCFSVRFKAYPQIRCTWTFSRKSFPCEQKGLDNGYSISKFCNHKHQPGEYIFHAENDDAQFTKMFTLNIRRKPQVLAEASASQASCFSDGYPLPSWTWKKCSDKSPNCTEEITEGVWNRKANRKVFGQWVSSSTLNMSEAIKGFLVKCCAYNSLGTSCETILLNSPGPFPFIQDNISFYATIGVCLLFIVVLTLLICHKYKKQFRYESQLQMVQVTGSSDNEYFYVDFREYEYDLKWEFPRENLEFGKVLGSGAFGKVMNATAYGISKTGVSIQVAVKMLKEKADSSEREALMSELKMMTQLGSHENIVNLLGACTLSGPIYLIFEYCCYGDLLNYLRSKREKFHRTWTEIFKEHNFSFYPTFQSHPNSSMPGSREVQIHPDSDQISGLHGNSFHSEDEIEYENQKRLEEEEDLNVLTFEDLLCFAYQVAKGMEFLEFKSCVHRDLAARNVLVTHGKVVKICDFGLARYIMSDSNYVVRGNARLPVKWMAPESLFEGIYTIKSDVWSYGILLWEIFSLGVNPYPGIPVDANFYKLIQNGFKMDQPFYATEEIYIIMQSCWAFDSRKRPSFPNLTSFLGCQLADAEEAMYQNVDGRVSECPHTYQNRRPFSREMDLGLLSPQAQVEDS

[9] = target: Non-receptor tyrosine-protein kinase TYK2 (Homo sapiens) (UniProt P29597); settings: at 1 µM;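 note: values are mean percent inhibition of TYK2 kinase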
[10] = target: T2, Tyrosine-protein kinase receptor TYRO3 (Homo sapiens) (UniProt Q06418); settings: at 0.1 µM
T2 sequence (whole entry): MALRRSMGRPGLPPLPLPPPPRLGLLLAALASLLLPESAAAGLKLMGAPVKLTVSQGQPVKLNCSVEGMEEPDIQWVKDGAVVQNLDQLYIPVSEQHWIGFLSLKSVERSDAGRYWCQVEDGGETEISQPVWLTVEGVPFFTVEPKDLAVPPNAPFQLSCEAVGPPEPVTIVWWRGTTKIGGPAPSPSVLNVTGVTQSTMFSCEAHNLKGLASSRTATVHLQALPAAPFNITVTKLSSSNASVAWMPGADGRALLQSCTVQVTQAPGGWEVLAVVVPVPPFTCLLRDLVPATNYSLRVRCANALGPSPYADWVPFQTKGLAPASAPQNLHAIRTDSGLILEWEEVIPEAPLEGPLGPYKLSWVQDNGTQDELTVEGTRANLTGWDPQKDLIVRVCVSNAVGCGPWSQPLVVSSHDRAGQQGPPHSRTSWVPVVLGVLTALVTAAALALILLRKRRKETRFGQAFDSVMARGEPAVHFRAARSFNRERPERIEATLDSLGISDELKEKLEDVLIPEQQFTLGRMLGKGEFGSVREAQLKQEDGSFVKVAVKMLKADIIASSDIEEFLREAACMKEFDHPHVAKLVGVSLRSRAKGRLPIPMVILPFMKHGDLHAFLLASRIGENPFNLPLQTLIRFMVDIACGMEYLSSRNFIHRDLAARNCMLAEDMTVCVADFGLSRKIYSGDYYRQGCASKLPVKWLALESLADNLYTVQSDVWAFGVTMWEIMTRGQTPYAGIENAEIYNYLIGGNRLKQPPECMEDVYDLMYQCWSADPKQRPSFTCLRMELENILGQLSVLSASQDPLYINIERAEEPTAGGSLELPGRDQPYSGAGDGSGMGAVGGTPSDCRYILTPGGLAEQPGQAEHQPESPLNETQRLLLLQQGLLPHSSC

[11] = target: T2, Tyrosine-protein kinase receptor TYRO3 (Homo sapiens); settings: at 1 µM
[12] = target: Tyrosine-protein kinase Yes (Homo sapiens) (UniProt P07947); settings: at 0.1 µM
[13] = target: Tyrosine-protein kinase Yes (Homo sapiens) (UniProt P07947); settings: at 1 µM
[14] = target: T3, Tyrosine-protein kinase ZAP-70 (Homo sapiens) (UniProt P43403); settings: at 0.1 µM
T3 sequence (whole entry): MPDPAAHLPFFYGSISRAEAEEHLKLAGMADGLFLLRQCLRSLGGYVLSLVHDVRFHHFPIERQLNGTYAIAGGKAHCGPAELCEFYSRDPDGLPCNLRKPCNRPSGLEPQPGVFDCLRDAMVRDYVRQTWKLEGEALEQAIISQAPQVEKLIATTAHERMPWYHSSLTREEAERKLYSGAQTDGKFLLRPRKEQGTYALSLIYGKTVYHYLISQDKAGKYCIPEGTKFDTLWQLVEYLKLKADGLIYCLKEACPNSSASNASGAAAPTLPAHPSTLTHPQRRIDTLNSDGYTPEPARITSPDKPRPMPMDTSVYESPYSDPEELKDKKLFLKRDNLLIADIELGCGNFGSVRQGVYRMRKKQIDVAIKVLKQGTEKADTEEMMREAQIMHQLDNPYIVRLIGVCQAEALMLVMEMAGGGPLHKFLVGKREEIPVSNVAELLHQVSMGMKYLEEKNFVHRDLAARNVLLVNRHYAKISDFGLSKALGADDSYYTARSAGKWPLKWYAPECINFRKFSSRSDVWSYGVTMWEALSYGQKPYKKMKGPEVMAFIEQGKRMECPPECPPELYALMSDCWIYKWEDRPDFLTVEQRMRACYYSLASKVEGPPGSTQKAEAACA

[15] = target: T3, Tyrosine-protein kinase ZAP-70 (Homo sapiens); settings: at 1 µM
[16] = target: Serine/threonine-protein kinase B-raf (Homo sapiens) (UniProt P15056); settings: at 0.1 µM
[17] = target: Serine/threonine-protein kinase B-raf (Homo sapiens) (UniProt P15056); settings: at 1 µM
[18] = tested on: Serine/threonine-protein kinase B-raf (Homo sapiens), P15056 [V600E]; settings: at 0.1 µM
[19] = tested on: Serine/threonine-protein kinase B-raf (Homo sapiens), P15056 [V600E]; settings: at 1 µM
[20] = target: RAF proto-oncogene serine/threonine-protein kinase (Homo sapiens) (UniProt P04049); settings: at 0.1 µM;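 note: values are mean CRAF kinase inhibition from profiling of the GSK Published Kinase Inhibitor Set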
Chain of RAF proto-oncogene serine/threonine-protein kinase (Homo sapiens) (P04049 whole entry): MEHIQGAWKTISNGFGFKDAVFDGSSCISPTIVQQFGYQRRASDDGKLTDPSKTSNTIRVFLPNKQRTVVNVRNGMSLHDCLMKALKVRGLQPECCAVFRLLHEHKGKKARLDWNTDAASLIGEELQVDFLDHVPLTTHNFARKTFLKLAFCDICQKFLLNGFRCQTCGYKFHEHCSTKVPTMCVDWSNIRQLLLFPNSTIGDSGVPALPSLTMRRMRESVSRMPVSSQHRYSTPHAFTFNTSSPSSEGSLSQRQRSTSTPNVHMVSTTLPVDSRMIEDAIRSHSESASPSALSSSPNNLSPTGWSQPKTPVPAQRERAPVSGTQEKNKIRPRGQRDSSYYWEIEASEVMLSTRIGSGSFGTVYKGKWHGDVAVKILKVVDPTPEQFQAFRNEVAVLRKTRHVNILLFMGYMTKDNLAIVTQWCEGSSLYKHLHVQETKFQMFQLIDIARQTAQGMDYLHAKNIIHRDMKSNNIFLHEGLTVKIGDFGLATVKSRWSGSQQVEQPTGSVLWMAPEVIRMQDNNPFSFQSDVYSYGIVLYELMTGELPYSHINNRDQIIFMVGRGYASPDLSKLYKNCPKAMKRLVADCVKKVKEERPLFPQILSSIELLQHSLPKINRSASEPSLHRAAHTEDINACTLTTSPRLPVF

Chain of Non-receptor tyrosine-protein kinase TYK2 (Homo sapiens) (P29597 whole entry): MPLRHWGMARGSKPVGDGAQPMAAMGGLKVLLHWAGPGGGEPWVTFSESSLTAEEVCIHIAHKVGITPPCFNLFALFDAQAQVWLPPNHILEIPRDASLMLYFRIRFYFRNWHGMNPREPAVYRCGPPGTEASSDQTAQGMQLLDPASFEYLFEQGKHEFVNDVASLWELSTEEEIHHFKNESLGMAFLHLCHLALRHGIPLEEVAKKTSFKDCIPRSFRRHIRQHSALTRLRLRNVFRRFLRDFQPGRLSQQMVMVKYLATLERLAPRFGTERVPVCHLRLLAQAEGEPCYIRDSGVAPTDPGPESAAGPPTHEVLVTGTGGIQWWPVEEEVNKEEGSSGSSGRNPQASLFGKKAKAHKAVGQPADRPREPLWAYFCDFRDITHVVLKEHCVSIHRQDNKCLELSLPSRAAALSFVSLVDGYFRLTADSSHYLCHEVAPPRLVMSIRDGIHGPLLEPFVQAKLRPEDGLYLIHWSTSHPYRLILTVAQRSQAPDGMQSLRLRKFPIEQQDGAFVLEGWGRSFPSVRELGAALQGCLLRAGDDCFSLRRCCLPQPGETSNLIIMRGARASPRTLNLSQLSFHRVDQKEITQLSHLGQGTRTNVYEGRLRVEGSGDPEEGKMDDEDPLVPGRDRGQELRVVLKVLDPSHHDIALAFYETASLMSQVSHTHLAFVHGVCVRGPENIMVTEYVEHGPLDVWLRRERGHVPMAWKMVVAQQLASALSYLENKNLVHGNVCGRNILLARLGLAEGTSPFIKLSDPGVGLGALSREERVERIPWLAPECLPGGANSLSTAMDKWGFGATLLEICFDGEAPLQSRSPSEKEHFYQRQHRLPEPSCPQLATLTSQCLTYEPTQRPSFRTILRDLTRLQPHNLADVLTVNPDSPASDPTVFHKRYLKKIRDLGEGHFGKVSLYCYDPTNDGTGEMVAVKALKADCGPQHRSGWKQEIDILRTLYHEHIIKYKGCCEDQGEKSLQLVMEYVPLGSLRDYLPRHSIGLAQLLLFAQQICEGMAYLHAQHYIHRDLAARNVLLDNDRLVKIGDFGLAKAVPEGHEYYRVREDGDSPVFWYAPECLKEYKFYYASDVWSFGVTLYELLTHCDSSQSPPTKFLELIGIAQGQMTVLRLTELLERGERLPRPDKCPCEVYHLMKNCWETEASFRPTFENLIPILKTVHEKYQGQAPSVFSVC
Chain of Tyrosine-protein kinase Yes (Homo sapiens) (P07947 2-543 limits assumed): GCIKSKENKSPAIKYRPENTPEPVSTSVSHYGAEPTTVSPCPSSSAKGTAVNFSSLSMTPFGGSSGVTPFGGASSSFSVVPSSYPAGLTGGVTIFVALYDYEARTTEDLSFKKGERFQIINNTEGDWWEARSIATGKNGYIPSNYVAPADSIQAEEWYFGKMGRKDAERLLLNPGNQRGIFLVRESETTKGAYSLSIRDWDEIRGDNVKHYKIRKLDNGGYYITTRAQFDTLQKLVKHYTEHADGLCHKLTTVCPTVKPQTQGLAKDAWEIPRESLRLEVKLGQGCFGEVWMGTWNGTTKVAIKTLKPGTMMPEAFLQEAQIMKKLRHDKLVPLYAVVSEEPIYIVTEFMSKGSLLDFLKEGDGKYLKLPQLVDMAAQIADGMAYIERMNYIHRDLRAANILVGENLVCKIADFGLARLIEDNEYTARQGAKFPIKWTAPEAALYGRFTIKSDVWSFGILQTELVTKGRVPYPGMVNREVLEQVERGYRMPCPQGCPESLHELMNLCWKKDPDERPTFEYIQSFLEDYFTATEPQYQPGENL
Chain of Fibroblast growth factor receptor 4 (Homo sapiens) (P22455 22-802 limits assumed): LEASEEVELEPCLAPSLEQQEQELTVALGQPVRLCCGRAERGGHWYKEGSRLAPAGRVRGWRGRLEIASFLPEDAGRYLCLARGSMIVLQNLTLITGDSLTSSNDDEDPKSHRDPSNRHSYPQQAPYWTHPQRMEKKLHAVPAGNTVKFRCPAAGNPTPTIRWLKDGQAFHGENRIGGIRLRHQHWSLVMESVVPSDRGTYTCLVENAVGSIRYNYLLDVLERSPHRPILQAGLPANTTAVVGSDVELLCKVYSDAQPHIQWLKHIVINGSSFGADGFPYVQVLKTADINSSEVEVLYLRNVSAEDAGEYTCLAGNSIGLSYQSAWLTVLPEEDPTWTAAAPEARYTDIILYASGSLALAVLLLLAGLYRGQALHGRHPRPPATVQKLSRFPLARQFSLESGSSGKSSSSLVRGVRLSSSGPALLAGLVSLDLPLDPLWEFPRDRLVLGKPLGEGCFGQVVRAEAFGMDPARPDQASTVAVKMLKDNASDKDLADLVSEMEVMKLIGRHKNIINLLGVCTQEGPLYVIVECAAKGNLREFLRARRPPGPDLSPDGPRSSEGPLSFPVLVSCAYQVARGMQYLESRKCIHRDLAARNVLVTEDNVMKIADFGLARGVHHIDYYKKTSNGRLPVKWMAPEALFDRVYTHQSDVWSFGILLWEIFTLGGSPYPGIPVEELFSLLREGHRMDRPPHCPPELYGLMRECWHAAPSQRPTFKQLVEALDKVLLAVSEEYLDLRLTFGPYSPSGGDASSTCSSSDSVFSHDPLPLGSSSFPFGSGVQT
Chain of Vascular endothelial growth factor receptor 1 (Homo sapiens) (P17948 whole entry): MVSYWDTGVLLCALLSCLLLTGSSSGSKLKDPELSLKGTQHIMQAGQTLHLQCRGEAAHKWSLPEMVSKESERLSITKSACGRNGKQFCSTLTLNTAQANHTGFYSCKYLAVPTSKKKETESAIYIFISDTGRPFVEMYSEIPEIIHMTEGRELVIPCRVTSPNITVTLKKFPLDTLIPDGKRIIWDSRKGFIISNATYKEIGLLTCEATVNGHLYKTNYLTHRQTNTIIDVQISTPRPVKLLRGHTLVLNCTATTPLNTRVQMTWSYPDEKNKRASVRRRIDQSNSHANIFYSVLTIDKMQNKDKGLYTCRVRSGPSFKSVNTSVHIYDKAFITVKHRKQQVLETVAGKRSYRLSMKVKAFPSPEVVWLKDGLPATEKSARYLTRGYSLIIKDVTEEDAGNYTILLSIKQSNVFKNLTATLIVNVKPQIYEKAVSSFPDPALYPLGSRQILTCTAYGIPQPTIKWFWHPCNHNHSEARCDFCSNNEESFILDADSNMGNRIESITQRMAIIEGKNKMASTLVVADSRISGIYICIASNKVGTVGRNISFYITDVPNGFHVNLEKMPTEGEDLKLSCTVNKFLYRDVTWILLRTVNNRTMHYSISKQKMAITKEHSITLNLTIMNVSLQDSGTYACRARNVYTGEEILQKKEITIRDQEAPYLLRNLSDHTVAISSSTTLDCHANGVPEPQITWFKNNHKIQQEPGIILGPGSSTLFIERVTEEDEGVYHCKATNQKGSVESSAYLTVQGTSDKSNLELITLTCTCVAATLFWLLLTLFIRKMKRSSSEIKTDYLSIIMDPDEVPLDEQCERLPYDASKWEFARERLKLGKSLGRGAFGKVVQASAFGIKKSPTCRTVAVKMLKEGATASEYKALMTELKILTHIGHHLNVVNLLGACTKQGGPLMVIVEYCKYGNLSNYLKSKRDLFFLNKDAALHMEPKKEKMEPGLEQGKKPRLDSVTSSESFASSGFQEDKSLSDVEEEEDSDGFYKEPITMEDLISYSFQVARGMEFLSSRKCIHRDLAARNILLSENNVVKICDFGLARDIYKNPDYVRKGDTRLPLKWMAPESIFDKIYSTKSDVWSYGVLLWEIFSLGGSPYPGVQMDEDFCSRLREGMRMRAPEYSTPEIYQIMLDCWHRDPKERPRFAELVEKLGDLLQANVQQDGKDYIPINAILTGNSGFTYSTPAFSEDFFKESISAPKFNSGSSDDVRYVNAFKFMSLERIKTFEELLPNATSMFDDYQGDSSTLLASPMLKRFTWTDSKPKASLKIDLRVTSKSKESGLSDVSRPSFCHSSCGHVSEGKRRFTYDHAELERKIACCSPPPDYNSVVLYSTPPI
Chain of Tyrosine-protein kinase Fgr (Homo sapiens) (P09769 2-529 limits assumed): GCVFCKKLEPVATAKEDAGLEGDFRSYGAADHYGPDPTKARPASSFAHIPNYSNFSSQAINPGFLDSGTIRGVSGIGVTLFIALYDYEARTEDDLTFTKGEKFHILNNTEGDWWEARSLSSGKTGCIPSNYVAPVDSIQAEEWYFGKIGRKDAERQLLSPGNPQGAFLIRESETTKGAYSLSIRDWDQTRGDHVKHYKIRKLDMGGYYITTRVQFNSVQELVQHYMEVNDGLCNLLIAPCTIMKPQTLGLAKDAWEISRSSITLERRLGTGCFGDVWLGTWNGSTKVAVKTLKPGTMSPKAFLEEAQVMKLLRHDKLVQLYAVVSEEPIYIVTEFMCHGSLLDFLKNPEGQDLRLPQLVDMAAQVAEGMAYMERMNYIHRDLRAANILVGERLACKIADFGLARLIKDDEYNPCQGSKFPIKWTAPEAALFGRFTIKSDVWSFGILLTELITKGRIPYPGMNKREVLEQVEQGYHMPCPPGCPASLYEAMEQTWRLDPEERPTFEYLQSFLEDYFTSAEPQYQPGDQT

Row | Compound | inhibition [1] | inhibition [2] | inhibition [3] | inhibition [4] | inhibition [5] | inhibition [6] | inhibition [7] | inhibition [8] | inhibition [9] | inhibition [10] | inhibition [11] | inhibition [12] | inhibition [13] | inhibition [14] | inhibition [15] | inhibition [16] | inhibition [17] | inhibition [18] | inhibition [19] | inhibition [20]
1 | COc1cc(N2CCN(C(C)C)CC2)ccc1Nc1nc(Nc2ccc(F)cc2C(N)=O)c2cc[nH]c2n1 | 7.42% | 0.9% | 5.03% | -0.84% | 0.61% | 2.47% | 8.56% | 2.42% | -2.61% | 0.64% | 2.95% | 0.75% | 7.33% | 6.3% | 23.5% | 2.3% | 16.1% | 1.62% | 13.7% | 0.33%
2 | O=S(=O)(CCNCc1ccc(-c2ccc3ncnc(Nc4ccc(OCc5cccc(F)c5)c(Cl)c4)c3c2)o1)c1ccccc1 | 1.88% | 2.78% | 5.07% | 2.06% | 4.7% | 5.79% | 4.97% | -2.76% | -2.79% | 1.84% | 3% | 3.79% | 7.66% | 2.6% | 1.7% | 8.76% | 8.78% | 6.36% | 6.18% | 1.16%
3 | [O-][S+]1CCN(Cc2ccc(-c3ccc4ncnc(Nc5ccc(OCc6cccc(F)c6)c(Cl)c5)c4c3)o2)CC1 | 0.31% | 3.65% | 6.21% | 0.35% | -0.47% | 4.64% | 5.03% | 1.35% | -4.3% | 3.67% | 18.8% | 6.03% | 21.1% | 0.38% | 3.57% | 6.54% | 8.02% | 5.36% | 5.17% | -0.6%
4 | Cc1ccc(O)cc1Nc1ccnc2cc(-c3ccccn3)ccc12 | 30.8% | 52.2% | 82.7% | 82.1% | 95.7% | 3.74% | 4.17% | 1.48% | -4% | 4.12% | 13.9% | 58.2% | 90.7% | 0.52% | 4.03% | 9.05% | 12.1% | 8.35% | 9.49% | -1.1%
5 | COc1cc(Nc2nccc(Nc3ccc4c(C)n[nH]c4c3)n2)cc(OC)c1OC | 2.48% | 18.2% | 57.5% | 38.3% | 88% | 57.8% | 90.3% | 52.4% | 33.3% | 5.01% | 27.9% | 28.4% | 70.7% | 9.11% | 32.7% | 1.16% | 9.2% | 2.09% | 7% | -7.99%
6 | O=C(O[C@H]1CN[C@H](C#Cc2cc3ncnc(Nc4ccc(Cc5ccccc5)cc4)c3s2)C1)N1CCOCC1 | 0.95% | 5.25% | 20.8% | -0.12% | 2.35% | -1.61% | 0.34% | 5.18% | -3.27% | 0.99% | 0.43% | 7.04% | 38.8% | -0.2% | 2.04% | 3.95% | 4.23% | 3.02% | 3.28% | -1.64%
7 | COc1cccc(-c2c[nH]c3c(N/N=C/c4ccncc4)ncnc23)c1 | 2.46% | 14.2% | 54.2% | 2.08% | 18.4% | 6.9% | 39% | 16.4% | 10.5% | 7.3% | 38% | 19.6% | 65.2% | 1.26% | 1.55% | 3.1% | 11% | 3.98% | 11.2% | 2.82%
